Consider 18 compounds from PubChem BioAssay (NCATS).

Records with an inconclusive call do not appear. Calls of active or inactive are those of the source. The call rests on the fitted dose curve; in most records, active means well fitted cell-killing curve with a large enough effect; inconclusive means small, poorly fitted or top-dose-only effect, or effect the other way; inactive means no such curve, though single readings can be large or run the other way.

The nature of experiment [1]: Quantitative High-Throughput drug screen in 47 multiple myeloma cell lines against the NCATS MIPE library collection: XG1_PLB cell viability assay (AID 1919866). Further: nearly all actives have a fitted effect of over 35% in size. The essentials:
(§1)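 Readout: median RLU from CellTiter-Glo after 5 min at room temperature. Preceding step was 48 h drug treatment of 500 cells/well at 37 °C, 5% CO2, with DMSO-only and media-only control wells.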

Experiment [2] can be described thus: Quantitative High-Throughput drug screen in 47 multiple myeloma cell lines against the NCATS MIPE library collection: VP6_DJ cell viability assay (AID 1919867). Further: nearly all actives have a fitted effect of over 40% in size. The essentials:
as §1

Experiment [3] is described as follows: Quantitative High-Throughput drug screen in 47 multiple myeloma cell lines against the NCATS MIPE library collection: PE2_PLB cell viability assay (AID 1919869). Further: nearly all actives have a fitted effect of over 35% in size. The essentials: as §1
A short description of experiment [4]: Quantitative High-Throughput drug screen in 47 multiple myeloma cell lines against the NCATS MIPE library collection: PCM6_Riken cell viability assay (AID 1919870). Further: nearly all actives have a fitted effect of over 30% in size. The method in brief:
as §1

Experiment [5] is described as follows: Quantitative High-Throughput drug screen in 47 multiple myeloma cell lines against the NCATS MIPE library collection: RPMI8226_ATCC cell viability assay (AID 1919871). Further: nearly all actives have a fitted effect of over 30% in size. The essentials:
as §1

A short description of experiment [6]: Quantitative High-Throughput drug screen in 47 multiple myeloma cell lines against the NCATS MIPE library collection: OPM2_DSMZ cell viability assay (AID 1919872). Further: nearly all actives have a fitted effect of over 30% in size. The method in brief: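 CellTiter-Glo luminescence (ATP) after 48 h compound exposure, 37C/5% CO2; 500 cells/well; MIPE 4.0 approved/investigational drugs pinned in; DMSO = 100%, media only = 0% viability.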

Experiment [7] is described as follows: Quantitative High-Throughput drug screen in 47 multiple myeloma cell lines against the NCATS MIPE library collection: KMS28BM_JCRB cell viability assay (AID 1919874). Further: nearly all actives have a fitted effect of over 35% in size. The method in brief: as §1
Experiment [8] can be described thus: Quantitative High-Throughput drug screen in 47 multiple myeloma cell lines against the NCATS MIPE library collection: UTMC2_PLB cell viability assay (AID 1919868). Further: nearly all actives have a fitted effect of over 55% in size. Conditions: CellTiter-Glo ATP luminescence, 48 h; viability (% of DMSO control): at 45.8 µM (top of the series). The method in brief:
as §1
Background: ATP-based viability assays read luminescence as a measure of living cells.

A short description of experiment [9]: Quantitative High-Throughput drug screen in 47 multiple myeloma cell lines against the NCATS MIPE library collection: KMS11_JCRBsus cell viability assay (AID 1919873). Further: nearly all actives have a fitted effect of over 50% in size. The method in brief: as §1
Potency means the concentration at half of the fitted maximal effect.

Consider `O=C(O)C(=O)Nc1cccc(C2=NN=N[N]2)c1`, for which the Potency result in experiment [1], in experiment [2], in experiment [3], in experiment [4], in experiment [5] and in experiment [6] was “inactive” each time. Besides, the Potency result in experiment [7] is “inactive”.

On to `COc1cc(C(C)C)c(Oc2cnc(NC(CO)CO)nc2N)cc1I`, for which the Potency entry in experiment [1], in [4], in experiment [6], in [9] and in experiment [7] was “inactive” throughout. The viability (% of DMSO control) in experiment [8] was 201% (active). For the same compound, the Potency was 7.43 µM (active) in experiment [3] and 3.32 µM (active) in experiment [5].

Consider `COc1ccc2cc([S+]([O-])Cc3ncc(C)c(OC)c3C)nc2c1`, for which the Potency result in experiment [1], in experiment [2], in experiment [4], in [5], in experiment [6] and in experiment [9] was “inactive” in each case.

`C[C@]12CC[C@@H]3c4ccc(O)cc4CC[C@H]3[C@H]1CC[C@H]2O`: the Potency in [1] was 6.62 µM (active); in experiment [2], 8.33 µM (active); in [3] it was 16.6 µM (active); in experiment [5], 18.7 µM (active); in [6] it was 18.7 µM (active); in experiment [9], 14.8 µM (active).

For the compound `O=c1[nH]c(=O)n([C@H]2C[C@@H](O)[C@@H](CO)O2)cc1C=CBr`, the Potency result in [1], in experiment [2], in experiment [3], in experiment [4], in experiment [5] and in experiment [9] was “inactive” throughout. Further, in experiment [7], the Potency result is “inactive”.

For `N[C@H]1CN(c2c(F)cc3c(=O)c(C(=O)O)cn(C4C[C@@H]4F)c3c2Cl)CC12CC2` (stereo partly drawn), the Potency entry in [1], in experiment [2], in experiment [3], in experiment [4], in [9] and in [7] was “inactive” in each case.

As for `CN(CC(=O)N(Cc1ccc(C2CCCCC2)cc1)c1ccc(C(=O)O)c(O)c1)S(=O)(=O)c1c(F)c(F)c(F)c(F)c1F`, the Potency in experiment [1] is 4.69 µM (active); in experiment [3], 3.32 µM (active); in [4], 6.62 µM (active); in experiment [5] it was 23.5 µM (active); in [6], 23.5 µM (active). Also, the viability (% of DMSO control) in [8] was 77% (active).

As for `Cc1ccc2nc(NCCN)c3ncc(C)n3c2c1`, the Potency is 2.35 µM (active) in [1]; 4.69 µM (active) in experiment [8]; 9.35 µM (active) in experiment [3]; 2.64 µM (active) in experiment [4]; 6.62 µM (active) in experiment [5]; 11.8 µM (active) in experiment [6]. Further, the Potency is 3.72 µM (active) in [9] and 6.62 µM (active) in [7].

As to `O=C(c1ccc(F)cc1)N1CCC[C@H](c2nc(-c3ccc(F)cc3)no2)C1`, the Potency result in experiment [1], in experiment [2], in experiment [3], in [4], in [6] and in [9] was “inactive” each time. Moreover, in experiment [7], the Potency result was “inactive”.

As for `CC(=O)NC(CS)C(=O)O` (stereo not drawn), the Potency entry in experiment [1], in [2], in experiment [3], in experiment [4], in experiment [5] and in [7] was “inactive” throughout.

Take `COc1ccnc2[nH]cc(C(=O)C(=O)N3CCN(C(=O)c4ccccc4)C[C@@H]3C)c12`: the Potency entry in experiment [1], in experiment [8], in experiment [3], in experiment [4], in experiment [5] and in experiment [6] was “inactive” each time. Moreover, in experiment [9], the Potency result was “inactive”.

With `OCCNC1CCCc2c1[nH]c1ccc(-c3ccccc3)cc21` (stereo not drawn), the Potency in experiment [1] is 9.35 µM (active); in experiment [2], 8.33 µM (active); in [3], 14.8 µM (active); in experiment [4], 11.8 µM (active); in [5] it was 26.4 µM (active); in experiment [9] it was 2.96 µM (active). Further, the Potency in experiment [7] is 20.9 µM (active).

Regarding `CC(C)(C)c1nc2c3cc[nH]c(=O)c3c3cc(F)ccc3c2[nH]1`, the Potency in experiment [1] was 0.743 µM (active); in [8], 0.187 µM (active); in experiment [3], 0.833 µM (active); in [4], 0.743 µM (active); in experiment [5], 2.96 µM (active); in experiment [6] it was 1.66 µM (active). The Potency is 0.662 µM (active) in experiment [9] and 2.09 µM (active) in experiment [7].

As for `c1cc(CN2CCCNCCNCCCNCC2)ccc1CN1CCCNCCNCCCNCC1`, the Potency entry in experiment [1], in experiment [2], in experiment [3], in experiment [5], in experiment [9] and in experiment [7] was “inactive” each time.

In the case of `CC(C)c1cnn2c(NCc3ccccc3)cc(NCCCCCCN)nc12`, the Potency in experiment [1] is 0.935 µM (active); in experiment [2], 11.8 µM (active); in experiment [3] it was 26.4 µM (active); in [4], 13.2 µM (active); in experiment [9], 26.4 µM (active).

For the compound `NC(=O)N1CCC(CC(=O)N2CCC([C@H]3c4ncc(Br)cc4CCc4cc(Cl)cc(Br)c43)CC2)CC1`, the Potency in [1] is 5.26 µM (active); in experiment [2], 13.2 µM (active); in [3] it was 14.8 µM (active); in experiment [4], 20.9 µM (active); in [5] it was 16.6 µM (active); in [9], 10.5 µM (active). Also, the Potency in experiment [7] was 20.9 µM (active).

On to `COc1ccc(S(=O)(=O)Nc2cc(-c3c(O)ccc4ccccc34)c(O)c3ccccc23)cc1`, for which the Potency in [1] was 5.26 µM (active); in experiment [8] it was 16.6 µM (active); in experiment [3], 1.48 µM (active); in experiment [4], 5.26 µM (active); in experiment [5] it was 23.5 µM (active); in experiment [6] it was 11.8 µM (active). In addition, the values for the Potency in experiment [9] and in experiment [7] were 3.32 µM (active) and 3.72 µM (active), respectively.

Regarding `CC(=O)OC[C@@H]1O[C@@H](n2ccc(=O)[nH]c2=O)[C@H](OC(C)=O)[C@H]1OC(C)=O`, the Potency entry in experiment [1], in experiment [8], in [3], in experiment [4], in experiment [5] and in [6] was “inactive” each time. The Potency entry in experiment [9] and in experiment [7] was “inactive” each time.
